# Assay results published in the supplement of paper PMC7261846.
# Where a name gives a salt, the structure may show the parent alone. ± gives the uncertainty stated by the source.
# Test system: Candida albicans SNY425 biofilm
# Experiment: biofilm OD600 with compound plus antifungal (OD600 (absorbance)); higher = more biofilm remaining
# [1] = assay detail: disruption of 24-h mature biofilm (compound + antifungal for a second 24 h)
# [2] = assay detail: sustained inhibition (compound + antifungal during 90-min adherence and 24-h growth)
SMILES,biofilm OD600 [1],biofilm OD600 [2]
CCCCC[C@H](CC(=O)NO)C(=O)N[C@H](C(=O)N1CCC[C@H]1CO)C(C)C [Actinonin] + C[C@@H]1[C@H](O)[C@@H](C)/C=C/C=C/C=C/C=C/C=C/C=C/C=C/[C@H](O[C@@H]2O[C@H](C)[C@@H](O)[C@H](N)[C@@H]2O)C[C@@H]2O[C@](O)(C[C@@H](O)C[C@@H](O)[C@H](O)CC[C@@H](O)C[C@@H](O)CC(=O)O[C@H]1C)C[C@H](O)[C@H]2C(=O)O [amphotericin B] (first compound 12.5 µM),0.255 ± 0.017,0.191 ± 0.0077
COC(=O)C[C@H](NC(=O)[C@H](C)NC(=O)[C@@H](NC(=O)OCc1ccccc1)C(C)C)C(=O)CF + OC(Cn1cncn1)(Cn1cncn1)c1ccc(F)cc1F [fluconazole] (first compound 12.5 µM),0.283 ± 0.0098,0.12 ± 0.0089
"Nc1ccc(CC(CC(=O)O)C(=O)O)cc1 [4-Amino-D, L-benzylsuccinic acid] + OC(Cn1cncn1)(Cn1cncn1)c1ccc(F)cc1F [fluconazole] (first compound 12.5 µM)",0.291 ± 0.009,0.12 ± 0.0067
CCOC(=O)c1ccc(OC(=O)CCCCCNC(=N)N)cc1 [Gabexate mesylate] + OC(Cn1cncn1)(Cn1cncn1)c1ccc(F)cc1F [fluconazole] (first compound 12.5 µM),0.267 ± 0.013,0.116 ± 0.0062
O=C1Nc2ccc([N+](=O)[O-])cc2C1=O [5-Nitroisatin] + CC[C@H](C)C[C@H](C)CCCCCCCCC(=O)N[C@H]1C[C@@H](O)[C@@H](NCCN)NC(=O)[C@@H]2[C@@H](O)CCN2C(=O)[C@H]([C@H](O)CCN)NC(=O)[C@H]([C@H](O)[C@@H](O)c2ccc(O)cc2)NC(=O)[C@@H]2C[C@@H](O)CN2C(=O)[C@H]([C@@H](C)O)NC1=O [caspofungin] (first compound 12.5 µM),0.255 ± 0.0081,0.156 ± 0.013
